# About 31,000 (8.9%) of roughly 350,000 compounds were called active. Another 15% or so got no clear call; they are omitted. This is one part of a sample in which actives are shown more often than they occur. Unmarked numbers belong to inactive results. Calls come from the whole dose curve; as a rule, active = well fitted inhibition curve with a large enough effect; inconclusive = small, poorly fitted or top-dose-only effect; inactive = no such curve, though single readings can be large or run the other way.
# Target: Histone-lysine N-methyltransferase EHMT2 (Homo sapiens) (UniProt Q96KQ7)
# Test: qHTS Assay for Inhibitors of Histone Lysine Methyltransferase G9a; note: nearly all actives have a fitted effect of over 75% in size
# Details: G9a H3K9 monomethylation, AlphaScreen, 2 h; series mostly up to 59 µM; activity, negative = inhibition: at the top concentration
# Text: Methylated lysines, on the N-terminal tails of histone proteins serve as epigenetic markers to recruit factors that can then modify local chromatin structure to lead to functional consequences. G9a and other members of the SUV39 family of the SET domain-containing superfamily of histone lysine methyltransferases (HMT) have been identified to specifically methylate Lys9 of histone H3 (H3K9). G9a catalyzes the mono- and di-methylation of H3K9 in mammalian euchromatic regions, where the resulting H3K9me2 is indicative of transcriptional repression. […] The inhibition of G9a will result in transcriptional activation and work synergistically with DNA methyltransferase and histone deacetylase inhibitors, to kill cancer cells. This qHTS assay for identification of G9a inhibitors is a chemiluminescence based AlphaScreen (PerkinElmer). Methylation of biotinylated-histone peptide is measured through specific antibody-based detection, in conjunction with streptavidin-coated donor and anti-IgG antibody-coated acceptor beads. The method is particularly well suited for detection of inhibitors acting by the desired histone peptide competitive mechanism and is applicable to testing other HMTs. Although AlphaScreen has significant advantages with its utility in a variety of epigenetic target assays, the primary screening data provided in this deposition should be used with caution due to the prevalence of screening artifacts. An AlphaScreen counterscreen is highly recommended to be run against any putative actives to eliminate non specific artifacts. Alternatively, one can use other AlphaScreen assays in PubChem to filter out promiscuous hits. Quinn et al. A chemiluminescence-based method for identification of histone lysine methyltransferase inhibitors. Mol Biosyst 6(5): 782-8. 2010. PMID: 20567762 [2] Baell,Holloway. New substructure filters for removal of pan assay interference compounds (PAINS) from screening libraries and for their exclusion in bioassays. J Med Chem. 53(7):2719-40. 2010. PMID: 20131845 NIH Molecular Libraries Probe Production Network [MLPCN] NIH Chemical Genomics Center [NCGC] Structural Genomics Consortium (SGC) NIH Grant: 5U54 MH084681-02
# To each well of a 1,536w plate, 2ul of HMT enzyme (final 20nM) were added, using a nanoliter dispenser. The G9a- and GLP-inhibitor BIX-01294 (CID: 25150857) are used as an intraplate control, with a 16-point titration in duplicate. A Kalypsys pin-tool transferred 23nl of library compound solution in DMSO to each well. Following a 15 min incubation of enzyme with compounds at room temperature, 1ul mixture of b-H3K9 peptide substrate (final 500nM) and SAM cofactor (final 20uM) were added. Reactions were allowed to proceed at room temperature for 2 hours. Methylated b-H3K9 peptide product was detected with 0.5 ug/mL rabbit polyclonal anti-monomethyl histone H3K9 antibody (Abcam Inc., Cambridge, MA) and 20 ug/mL each streptavidin-coated donor and anti-rabbit IgG acceptor AlphaScreen beads. Antibody and beads were added in a 1ul dispense, for a final volume of 4ul, and plates were incubated, protected from the light, for 10 min at room temperature. Microplates were then read on an EnVision multilabel plate reader using the 1,536 plate HTS AlphaScreen aperture (excitation time 80 ms, measurement time 240 ms).
# % is set by controls: 0 for no effect and ±100 for the full control effect; potency is the fitted concentration of half-maximal effect.
# Sequence of Histone-lysine N-methyltransferase EHMT2 (Homo sapiens) (Q96KQ7 913-1193 limits assumed): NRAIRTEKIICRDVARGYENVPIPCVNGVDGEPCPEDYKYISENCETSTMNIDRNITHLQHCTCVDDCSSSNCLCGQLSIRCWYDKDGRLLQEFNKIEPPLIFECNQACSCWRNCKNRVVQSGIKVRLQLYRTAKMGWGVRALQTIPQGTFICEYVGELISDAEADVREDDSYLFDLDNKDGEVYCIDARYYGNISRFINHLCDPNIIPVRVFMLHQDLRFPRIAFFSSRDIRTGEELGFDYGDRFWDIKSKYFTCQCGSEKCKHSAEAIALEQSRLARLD
SMILES,"activity, negative = inhibition",Potency
CCOC(=O)c1sc2nc(SC)nc(-c3ccccc3)c2c1N,22.6% [at 12.7 µM],–
CCN(CC)C(=O)C(=O)c1cn(CC(=O)NCc2ccc3c(c2)OCO3)c2ccccc12,27.8% [at 12.7 µM],–
COc1ccc(C(=O)/C=C/Nc2ccccn2)cc1,11.7% [at 102 µM],–
COc1cccc(C(=O)OCc2cc(=O)oc3c(C)c(C)ccc23)c1OC,-5.18% [at 102 µM],–
O=C(c1ccc(Cl)nc1)N1CCN(S(=O)(=O)c2ccc3c(c2)OCCO3)CC1,-21.6% [at 12.7 µM],–
CCn1c(=O)c2cc(C(=O)NCCc3ccc(Cl)cc3)sc2c2ccccc21,-24.9%,–
O=C(Nc1cc2ccccc2oc1=O)C1CCCCC1,16.8% [at 102 µM],–
Cc1ccc(NS(=O)(=O)c2ccc(C)c(NC(=O)COc3ccc4ccccc4c3)c2)c(C)c1,–,35.5 µM (active)
O=C(O)C1OC(C(=O)O)C2C1C(F)(F)C2(F)F (configuration not stated),–,39.8 µM (active)
COc1cccc(/C=N\NC(=O)C2=NNC(=O)C2C)c1O (configuration not stated),-6.03%,–
O=C(NCC1CCCO1)c1cc2c(s1)CCCC2 (configuration not stated),29.8% [at 12.7 µM],–
CCOCCn1c(-c2ccccc2)nc2ccccc21,17.2% [at 102 µM],–
O=C(NN1C(=O)C2C3C=CC(C3)C2C1=O)c1ccco1 (configuration not stated),–,12.6 µM (active)
CCC(=O)c1ccc(OCC(=O)N(CC)CC2COc3ccccc3O2)cc1 (configuration not stated),1.74% [at 102 µM],–
O=C(O)c1ccc(Nc2nc(-c3ccccc3)c3cc(Br)ccc3n2)cc1,-2.63%,–
COc1cc(NC(=S)NCc2ccco2)c(OC)cc1Cl,–,50.1 µM (active)
O=C(COc1cccc2c1CCNC2=O)NC1CCCCC1,8.64% [at 0.501 µM],–
COc1c(Cl)cc(C(=O)N(Cc2ccccc2F)C2CCS(=O)(=O)C2)cc1Cl (configuration not stated),4.3%,–
C[C@@H](C(=O)Nc1ccc2ccccc2c1)[C@@H]1C[C@@]1(C)[C@@H](NC(=O)c1cccnc1)c1ccccc1,–,50.1 µM (active)
Cc1cc(C(=O)O)ccc1[N+](=O)[O-],3.38% [at 0.501 µM],–
COc1ccc(OCCCCN2CCC(C)CC2)cc1,5.74% [at 102 µM],–
Cc1ccc(Nc2ccccc2N)cc1,-112%,–
CCN(CC(=O)NCc1ccc(Cl)cc1)C(=O)c1c(C)noc1C,-126% [at 12.7 µM],–
Cc1cccc2c(=O)cc(CSc3ccccc3NC(=O)C(C)C)[nH]c12,-21.4%,–

SMILES,"activity, negative = inhibition",Potency
Cc1ccc(C)c(N2CCN(C(=O)CCc3c(C)nc4c(c3C)c(=O)n(C)c(=O)n4C)CC2)c1,0.908%,–
O=c1c(-c2ccccc2Cl)c[nH]n1-c1ccccc1,-14.7% [at 102 µM],–
COc1ccc(C2C3=C(CCCC3=O)N(CC(=O)O)C3=C2C(=O)CCC3)cc1,-19% [at 102 µM],–
CCCCN(C)c1nnc(NC(=O)Nc2ccc(Br)c(C)c2)s1,-8.76%,–
COc1ccc2oc(C(=O)OCC(=O)N(CC(C)C)c3c(N)n(Cc4ccccc4)c(=O)[nH]c3=O)c(C)c2c1,–,39.8 µM (active)
CCN1C(=O)[C@@H]2[C@@H](c3ccc(-c4cccc(Cl)c4)cc3)N3CCC[C@@]3(C(=O)OC)[C@@H]2C1=O,4.52% [at 2.33 µM],–
O=C(Oc1ccccc1C(=S)N1CCCCC1)c1cc([N+](=O)[O-])cc([N+](=O)[O-])c1,–,3.55 µM (active)
Cc1ccc(Cl)cc1N1CCN(C(=O)c2cccc3c(=O)c(C)c(-c4ccccc4)oc23)CC1,–,7.94 µM (active)
CCN(C(=O)COc1ccc(C(=O)c2ccccc2)cc1)c1ccccc1,-6.14%,–
COc1ccccc1CNC(=O)C(=O)NCC(c1cccs1)S(=O)(=O)c1cccs1 (configuration not stated),11.3%,–
CCn1c(CNC(=O)c2ccc(OC)c(OC)c2)nnc1SCC(=O)Nc1ccccc1,2.65% [at 102 µM],–
CCC(C)N(C(=O)CSc1ncnc2c1cnn2-c1ccccc1)C1CCS(=O)(=O)C1 (configuration not stated),17.2% [at 2.33 µM],–
O=C(Nc1nc2c(s1)CCCC2)c1ccccc1F,–,12.6 µM (active)
COc1ccc(-n2nc(C(=O)NCC(=O)N3CCCCCC3)c3ccccc3c2=O)cc1Cl,-1.41% [at 102 µM],–
CCCC(=O)C1CCN(Cc2ccccc2)CC1,-1.84% [at 102 µM],–
COc1ccc(C(=O)NC2=NCCS2)c(OC)c1,5.43% [at 12.7 µM],–
O=C(NNC(=O)c1ccc(-n2cncn2)c([N+](=O)[O-])c1)c1ccccc1,14.9% [at 12.7 µM],–
CCCC(=O)Nc1nnc(-c2ccccc2)o1,–,39.8 µM (active)
Cc1ccc(OCCCC(=O)Nc2ccc3c(c2)OCCO3)cc1,-14.7%,–
Cc1ccccc1NC(=O)Cc1nc(COC(=O)c2ccc(C(F)(F)F)cc2)cs1,5.04% [at 12.7 µM],–
Cc1nc([N+](=O)[O-])cn1CC(=O)Nc1ccc2c(c1)OCO2,3.06% [at 102 µM],–
Cc1ccccc1CNC(=O)CCc1cn(Cc2ccccc2C)c2ccccc12,-27.4%,–
Clc1ccccc1-c1cc(COc2ccc3ccccc3c2)no1,22%,–

# — PubChem BioAssay AID504332 (National Center for Advancing Translational Sciences (NCATS), 2011)
